Our source for the composite z-score and z-score values is PubChem BioAssay.

A short description of assay [1]: compounds binding Alexa647 anti-His antibody – biochemical, small-molecule microarray, 635 nm fluorescence, artefact control for SMM control protein annotation, primary screen (AID 1128).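 Further: score merges feature fluorescence with signal-to-noise for each printed compound spot.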 The following applies: higher = more signal.
Assay [2] relates to Human papillomavirus type 1a E7 protein (residues 1-88). Briefly: HPV1a E7 small-molecule binders, primary screen, biochemical, small-molecule microarray, residues 1-88, 635 nm (AID 1129). The following applies: small-molecule microarray binding, fluorescence 635 nm; higher = more signal.
The target in assay [3] is Focal adhesion kinase 1 (Homo sapiens) (UniProt Q05397). Briefly: PTK2 protein binding on printed compound slides – biochemical, small-molecule microarray, 635/667 nm fluorescence, BSA, DTT, primary screen (AID 1130).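 Further: composite of spot emission at 667 nm and signal to noise over triplicate slides.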 The following applies: 635 nm fluorescence, higher = more signal.
In assay [4] the test system is Fibrinogen (Alexa647-labelled). The experiment in a line: Alexa647-fibrinogen binding to printed small molecules – biochemical, small-molecule microarray, 635/667 nm fluorescence, artefact control for SMM control-protein annotation, profiling panel (AID 1131).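 Further: z-score merges 667 nm fluorescence with per-spot signal-to-noise over triplicate slides.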 The note with it: fibrinogen-A647 binding fluorescence, higher = more signal.
The target in assay [5] is Follistatin (Homo sapiens) (UniProt P19883). Briefly: FST protein binding to printed compounds – biochemical, small-molecule microarray, 635/667 nm fluorescence, primary screen (AID 1132). The note with it: 635 nm fluorescence, higher = more signal.
Assay [6] concerns the target Fibroblast growth factor 2 (Homo sapiens) (UniProt P09038). The experiment in a line: basic fibroblast growth factor binding to printed compounds – biochemical, small-molecule microarray, 635/667 nm fluorescence, primary screen (AID 1133). The following applies: FGF2, fluorescence 635/667, higher = more signal.
Assay [7] in a line: JC-1 mitochondrial potential readout, lung cancer cells – cell-based, A549, JC-1 fluorescence, basal, 24 h, 100 nL, profiling panel (AID 1138).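 Further: A549 lung adenocarcinoma cells under basal conditions with no added stimulus; test concentration not given here.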 The following applies: higher = more signal.
Another assay deals with Lefty1. Briefly: Lefty1 protein binding to printed compounds – biochemical, small-molecule microarray, 635/667 nm fluorescence, primary screen (AID 1139). The following applies: fluorescence 635/667, higher = more signal.
Assay [8] relates to wheat germ agglutinin (Triticum aestivum), Alexa647-labelled. Briefly: Alexa647-WGA lectin binding to printed small molecules – biochemical, small-molecule microarray, 635/667 nm fluorescence, artefact control for SMM control-protein annotation, profiling panel (AID 1140).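 Further: score merges 667 nm feature emission with signal to noise over triplicate slides.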 The note with it: WGA-A647 binding, 635 nm fluorescence, higher = more signal.
The target of assay [9] is Luciferin 4-monooxygenase (Photinus pyralis) (UniProt P08659). Briefly: inhibition of purified Photinus pyralis luciferase – biochemical, luminescence, purified enzyme, 2006 set, primary screen (AID 1141).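 Further: cell-free assay with purified firefly luciferase at 100 ng per well in PBS; test concentration not given here.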 The note with it: purified firefly luciferase, SteadyGlo luminescence, 30 min; higher = more signal, called active from +8 up or from −8 down.
The test system of assay [10] is Wnt5a (protein binding on small-molecule microarray). Briefly: small molecules binding Wnt5a protein – biophysical, small-molecule microarray, 635/667 nm fluorescence, primary screen (AID 1142).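 Further: fluorescence read at 667 nm with signal to noise per printed feature.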 The following applies: 635 nm fluorescence, higher = more signal.
The nature of assay [11]: ATP-based viability of Huh7 replicon cells – cell-based, CellTiter-Glo luminescence, basal, 48 h, cytotoxicity control for HCV replication inhibitor project, primary screen (AID 1143).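 Further: Huh7 hepatoma cells carrying a hepatitis C replication reporter with no stimulus; test concentration not given here.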 The following applies: higher = more signal, called active from +8 up or from −8 down. On the technique in general: In antiviral work, replicon cells carry a viral genome segment that copies itself.

The nature of assay [12]: Pseudomonas biofilm growth suppression – PAO1 strain, BacTiter-Glo luminescence, LB-PBS, primary screen (AID 1144). The note with it: P. aeruginosa PAO1 biofilm, 12 h, higher = more signal.
Assay [13] is described as follows: basal CRE-LacZ reporter activity in PC12 – cell-based, unstimulated, primary screen (AID 1145). The note with it: no forskolin, luminescence, 4.5 h, higher = more signal, called active from +8 up or from −8 down.
Assay [14] can be described thus: forskolin-driven CRE-LacZ activity in PC12 – cell-based, CRE-LacZ reporter, forskolin-stimulated, primary screen (AID 1146).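 Further: PC12 cells with 6xCRE LacZ reporter stimulated by forskolin 10 µM; beta-galactosidase reporter signal reflecting CREB driven transcription.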 The note with it: luminescence, 4.5 h, higher = more signal, called active from +8 up or from −8 down.
In assay [15] the target is Streptavidin (Streptomyces avidinii) (UniProt P22629). Briefly: compounds binding control protein streptavidin – biophysical, small-molecule microarray, 635/667 nm fluorescence, artefact control for SMM compound annotation, primary screen (AID 1147).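 Further: signal reflects streptavidin binding to arrayed compounds as a control protein.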 The following applies: higher = more signal.
Assay [16] can be described thus: probe aInhba binding on compound microarray – biochemical, small-molecule microarray, 635/667 nm fluorescence, primary screen (AID 1148).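 Further: score merges 667nm spot fluorescence with signal-to-noise for antibody binding to printed compounds.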 The following applies: higher = more signal.
Assay [17] has as its target Torsin-1A (Homo sapiens) (UniProt O14656). The experiment in a line: TOR1A wild-type binding on microarray – cell lysate, small-molecule microarray, lysate, 635/667 nm, primary screen (AID 1149). The following applies: COS7 hTOR1A-WT lysate, 635 nm fluorescence, higher = more signal.
Assay [18] has the same target. The experiment in a line: torsin A mutant lysate binding on microarrays – cell lysate, small-molecule microarray, COS7 lysate, 635/667 nm fluorescence, primary screen (AID 1150).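 Further: score pools 667 nm emission and signal to noise measuring lysate protein binding.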 The note with it: COS7 hTOR1A mutant lysate, 635 nm fluorescence, higher = more signal.
In assay [19] the test system is Sonic hedgehog protein (Shh). Briefly: Sonic hedgehog microarray binding compounds – biochemical, small-molecule microarray, 635/667 nm fluorescence, primary screen (AID 1151).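 Further: Shh protein binding to compounds spotted on small-molecule microarray slides; score combines spot fluorescence intensity with signal-to-noise across triplicate slides.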 The note with it: 635 nm fluorescence, higher = more signal.

The structures appear in SMILES notation. Activity calls are given as the source filed them. Unless noted, how the calls were made is not given here.

Sequence of Follistatin (Homo sapiens) (P19883 whole entry, looked up): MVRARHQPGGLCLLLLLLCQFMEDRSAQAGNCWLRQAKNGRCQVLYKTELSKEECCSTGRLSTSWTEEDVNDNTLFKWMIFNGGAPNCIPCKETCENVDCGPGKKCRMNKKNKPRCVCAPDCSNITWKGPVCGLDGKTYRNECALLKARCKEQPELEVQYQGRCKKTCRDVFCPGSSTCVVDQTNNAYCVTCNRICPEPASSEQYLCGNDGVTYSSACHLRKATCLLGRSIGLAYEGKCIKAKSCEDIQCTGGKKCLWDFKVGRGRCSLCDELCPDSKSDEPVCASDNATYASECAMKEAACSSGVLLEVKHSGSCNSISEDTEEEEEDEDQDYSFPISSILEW
Sequence of Streptavidin (Streptomyces avidinii) (P22629 whole entry, looked up): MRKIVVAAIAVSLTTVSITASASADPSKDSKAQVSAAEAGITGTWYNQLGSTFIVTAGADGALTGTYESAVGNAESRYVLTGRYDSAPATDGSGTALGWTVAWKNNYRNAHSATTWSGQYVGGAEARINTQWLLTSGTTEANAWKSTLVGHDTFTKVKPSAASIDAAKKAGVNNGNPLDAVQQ
Sequence of Luciferin 4-monooxygenase (Photinus pyralis) (P08659 whole entry, looked up): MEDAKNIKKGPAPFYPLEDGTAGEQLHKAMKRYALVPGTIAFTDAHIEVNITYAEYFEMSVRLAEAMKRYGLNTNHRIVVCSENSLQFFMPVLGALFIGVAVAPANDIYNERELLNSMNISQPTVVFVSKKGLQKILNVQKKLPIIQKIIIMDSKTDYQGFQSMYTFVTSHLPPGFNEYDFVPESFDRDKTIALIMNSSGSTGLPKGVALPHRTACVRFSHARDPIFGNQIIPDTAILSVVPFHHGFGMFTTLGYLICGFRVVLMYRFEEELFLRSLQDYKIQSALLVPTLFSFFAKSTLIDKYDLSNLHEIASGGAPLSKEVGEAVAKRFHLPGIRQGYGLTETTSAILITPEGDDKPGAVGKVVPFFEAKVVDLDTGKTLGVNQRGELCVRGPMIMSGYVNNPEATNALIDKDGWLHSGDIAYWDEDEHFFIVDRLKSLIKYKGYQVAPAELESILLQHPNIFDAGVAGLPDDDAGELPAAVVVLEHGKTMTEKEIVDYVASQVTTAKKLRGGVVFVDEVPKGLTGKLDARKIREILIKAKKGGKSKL
Sequence of Torsin-1A (Homo sapiens) (O14656 whole entry, looked up): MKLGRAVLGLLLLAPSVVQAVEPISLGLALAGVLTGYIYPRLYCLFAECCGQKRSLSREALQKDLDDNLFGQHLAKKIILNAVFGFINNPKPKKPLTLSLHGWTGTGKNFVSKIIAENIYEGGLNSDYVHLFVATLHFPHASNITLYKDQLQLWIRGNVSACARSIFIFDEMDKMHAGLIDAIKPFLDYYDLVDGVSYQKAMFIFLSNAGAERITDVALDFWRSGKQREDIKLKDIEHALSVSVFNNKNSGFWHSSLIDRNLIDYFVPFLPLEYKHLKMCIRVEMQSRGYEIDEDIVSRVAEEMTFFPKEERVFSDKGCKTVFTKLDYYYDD
Sequence of Focal adhesion kinase 1 (Homo sapiens) (Q05397 whole entry, looked up): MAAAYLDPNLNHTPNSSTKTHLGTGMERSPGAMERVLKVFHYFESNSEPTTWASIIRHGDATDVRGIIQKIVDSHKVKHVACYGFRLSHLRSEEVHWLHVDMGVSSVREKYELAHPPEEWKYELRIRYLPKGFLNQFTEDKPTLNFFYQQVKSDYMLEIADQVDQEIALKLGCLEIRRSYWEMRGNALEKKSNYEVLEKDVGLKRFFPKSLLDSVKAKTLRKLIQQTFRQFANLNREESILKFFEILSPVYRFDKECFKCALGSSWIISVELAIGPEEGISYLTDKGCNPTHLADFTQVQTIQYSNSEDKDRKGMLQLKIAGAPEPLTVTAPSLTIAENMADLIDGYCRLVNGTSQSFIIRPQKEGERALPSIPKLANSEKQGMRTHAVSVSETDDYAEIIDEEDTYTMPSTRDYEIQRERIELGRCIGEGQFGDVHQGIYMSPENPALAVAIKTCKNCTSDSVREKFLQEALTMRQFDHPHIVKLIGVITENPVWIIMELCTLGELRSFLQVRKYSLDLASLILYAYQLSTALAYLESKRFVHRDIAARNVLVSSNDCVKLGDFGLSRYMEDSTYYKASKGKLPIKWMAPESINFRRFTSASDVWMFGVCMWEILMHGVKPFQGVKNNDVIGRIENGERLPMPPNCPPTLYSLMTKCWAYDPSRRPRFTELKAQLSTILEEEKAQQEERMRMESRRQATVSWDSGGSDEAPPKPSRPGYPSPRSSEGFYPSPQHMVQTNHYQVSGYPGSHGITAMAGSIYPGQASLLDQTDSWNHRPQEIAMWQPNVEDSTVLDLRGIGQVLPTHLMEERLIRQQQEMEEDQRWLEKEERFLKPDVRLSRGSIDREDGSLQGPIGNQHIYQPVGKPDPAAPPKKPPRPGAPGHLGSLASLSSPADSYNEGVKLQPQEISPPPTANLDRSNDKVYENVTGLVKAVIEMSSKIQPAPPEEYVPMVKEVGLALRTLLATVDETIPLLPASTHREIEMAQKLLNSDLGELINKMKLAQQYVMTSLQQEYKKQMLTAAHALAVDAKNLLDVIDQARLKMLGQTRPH
Sequence of Fibroblast growth factor 2 (Homo sapiens) (P09038 whole entry, looked up): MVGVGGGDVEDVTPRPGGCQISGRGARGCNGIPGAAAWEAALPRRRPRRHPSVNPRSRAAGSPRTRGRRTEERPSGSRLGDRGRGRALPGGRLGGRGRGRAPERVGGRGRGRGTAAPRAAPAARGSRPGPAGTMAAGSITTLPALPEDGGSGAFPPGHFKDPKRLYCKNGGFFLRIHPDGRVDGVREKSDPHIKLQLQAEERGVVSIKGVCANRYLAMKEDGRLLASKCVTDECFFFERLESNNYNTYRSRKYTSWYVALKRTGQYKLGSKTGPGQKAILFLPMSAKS

With `NCCCCCCNC(=O)[C@H]1C[C@H]2C(=O)N[C@@H](Cc3ccccc3)C(=O)N2[C@H]1c1ccc(O)cc1`, the composite z-score came to 2.04 in assay [1]; 0.692 in assay [2]; 0.937 in assay [3]; 0.999 in assay [4]; 1.32 in assay [5]; 0.619 in assay [6]. In addition, the composite z-score in the assay on Lefty1 stood at 0.795; in [8], 1.1; in [10], 0.21; in assay [15] it was 1.38; in [16] it was 0.103; with Torsin-1A (Homo sapiens) [17], 2.14. For the same molecule, the results for the composite z-score (with Torsin-1A (Homo sapiens) [18]; in [19]) were 0.394 and 1.07, respectively. Further, the z-score in [7] is -0.267; in assay [9], 0.166 (inactive); in assay [11], 0.277 (inactive); in assay [12] it was -0.652 (inactive); in assay [13], -1.48 (inactive); in [14], -1.24 (inactive).

For `NCCCCCNC(=O)[C@@H]1C[C@@H]2C(=O)N[C@@H](CCCCN)C(=O)N2[C@@H]1c1cccc(OCCO)c1`, the composite z-score in assay [1] was 2.33; in assay [2], -0.0045; in assay [3], -0.214; in [4], 0.101; in [5] it was 1.17; in assay [6], 1.25. The composite z-score in the assay with Lefty1 was 1.54; in assay [8], 0.715; in assay [10] it was 0.331; in [15] it was 0.302; in assay [16] it was -0.331; in the assay with Torsin-1A (Homo sapiens) [17] it was 0.247. Moreover, the composite z-score with Torsin-1A (Homo sapiens) [18] is -0.02; in [19], 1.55. Further, the z-score in assay [7] was 0.844; in assay [9], 1.03 (inactive); in assay [11], 0.21 (inactive); in assay [12] it was -0.85 (inactive); in [13], -0.541 (inactive); in [14] it was -0.304 (inactive).

With `C=CC[C@H](OC(=O)Nc1ccc(OC)cc1)c1ccc(O)c2ccccc12`, the composite z-score in assay [1] was 1.15; in assay [2], 1.16; in [3], 0.531; in [4] it was 0.305; in assay [5], 1.3; in [6] it was 1.64. Moreover, the composite z-score in the assay with Lefty1 was found to be 0.907; in assay [8], 0.616; in [10], 0.49; in [15], 0.855; in assay [16], 0.0275; in the assay with Torsin-1A (Homo sapiens) [17], 0.51. Also, the composite z-score in the assay with Torsin-1A (Homo sapiens) [18] turned out to be 0.696; in assay [19], 1.66. The z-score was -1.43 in assay [7]; -6.26 (inactive) in [9]; -4.26 (inactive) in [11]; -1.4 (inactive) in assay [12]; 0.935 (inactive) in assay [13]; 5.57 (inactive) in [14].

`CC(C)C(=C=CC[C@@H](O)c1ccccc1OCCO)C[C@@H](O)COCc1ccccc1`: the composite z-score is -0.0424 in assay [1]; 0.42 in [2]; -0.0011 in assay [3]; 0.807 in [4]; 1.28 in assay [5]; 1.45 in assay [6]. Also, the composite z-score was determined as 0.435 in the assay on Lefty1; 0.288 in assay [8]; 0.679 in assay [10]; 0.235 in [15]; 0.15 in assay [16]; 0.636 with Torsin-1A (Homo sapiens) [17]. Also, the composite z-score with Torsin-1A (Homo sapiens) [18] turned out to be 1.1; in assay [19], 1.98. Also, the z-score in [7] is 1.88; in assay [9] it was -2.5 (inactive); in assay [11] it was -5.62 (inactive); in assay [12], 0.173 (inactive); in assay [13], 18.5 (active); in assay [14], -0.762 (inactive).

For `COC(=O)[C@@]1(Cc2ccccc2)[C@H]2c3cc(C(=O)N4CCCC4)n(Cc4cc(F)cc5c4OCOC5)c3C[C@H]2CN1C(=O)c1ccccc1`, the composite z-score is 0.69 in assay [1]; 1.24 in assay [2]; 0.366 in assay [3]; 0.963 in assay [4]; -0.0178 in assay [5]; -0.575 in assay [6]. Besides, the composite z-score in the assay with Lefty1 was -0.359; in assay [8] it was 0.711; in assay [10], 0.503; in assay [15], 0.503; in [16] it was 0.0982; with Torsin-1A (Homo sapiens) [17], -0.0566. The results for the composite z-score (in the assay with Torsin-1A (Homo sapiens) [18]; in assay [19]) were 1.26 and -0.457, respectively. Besides, the z-score in assay [7] is 0.487; in assay [9], 0.827 (inactive); in assay [11] it was 0.147 (inactive); in assay [12], -0.511 (inactive); in assay [13], -0.185 (inactive); in assay [14], 0.444 (inactive).
